Experimental data from PubChem BioAssay (NCI).
This is part of a sample that, as a whole, favours compounds with a hit. Of some 79,000 tested, about 15% had one in any assay. No stated cut-off is given here; in the data, active means growth inhibition above about 70%; inactive means the rest.

Assays:
[1] = NCI Yeast Anticancer Drug Screen. Data for the rad50 strain (AID 155);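 further: 0% = growth of vehicle-only cultures of the same strain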; settings: S. cerevisiae rad50 strain growth inhibition; at 50.0 µM; hits give high values
Method in brief: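 Inhibition values express reduced yeast growth in compound-treated cultures relative to vehicle-treated controls.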

[2] = NCI Yeast Anticancer Drug Screen. Data for the mec2-1 strain (AID 157); settings: S. cerevisiae mec2-1 strain, at 50.0 µM, hits give high values
Method in brief: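 Strain: mec2-1 (DNA repair/cell cycle alteration). Compound exposure, then growth measured; inhibition expressed relative to vehicle.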

[3] = NCI Yeast Anticancer Drug Screen. Data for the sgs1 mgt1 strain (AID 161);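 further: 0% = growth of cultures given vehicle only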; settings: S. cerevisiae sgs1 mgt1 strain, at 50.0 µM, hits give high values
Method in brief: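 Inhibition of yeast growth, normalised to vehicle-treated controls, is reported for a strain bearing genetic alterations in DNA damage repair.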

[4] = NCI Yeast Anticancer Drug Screen. Data for the cln2 rad14 strain (AID 165);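 further: 0% = growth equal to vehicle treated cultures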; settings: S. cerevisiae cln2 rad14 strain, at 50.0 µM, hits give high values
Method in brief: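 Compounds are applied to the cln2 rad14 yeast strain, and growth is then compared with that of vehicle-treated cultures to give inhibition.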

[5] = NCI Yeast Anticancer Drug Screen. Data for the bub3 strain (AID 167); settings: S. cerevisiae bub3 mutant strain, at 50.0 µM, hits give high values
Method in brief: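 Steps: expose the mutant yeast strain to compound; grow alongside vehicle-treated cultures; measure growth; express inhibition against the vehicle cultures.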

[6] = NCI Yeast Anticancer Drug Screen. Data for the mlh1 rad18 strain (AID 175); settings: S. cerevisiae mlh1 rad18 strain growth inhibition; at 50.0 µM; hits give high values
Method in brief: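 Read-out is yeast growth inhibition, calculated against vehicle-only controls. The compound was applied to a strain engineered with DNA damage repair alterations.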

Measured: growth inhibition

COc1ccc(C(=O)N/N=C/c2cccc(OC)c2OC)cc1
inactive: [1] -6.3% | [2] -4.75% | [3] -20.1% | [4] -26.2% | [5] 13.1% | [6] -41.8%

CC(=O)Oc1c(/C=C/c2ccccc2)c(OC(C)=O)c2cc(Br)ccc2c1OC(C)=O
inactive: [1] 13.1% | [2] 28.2% | [3] 25.2% | [4] -27% | [5] -17.2% | [6] 29.6%

O=S(=O)([O-])c1ccc2c(c1)-c1nc-2nc2[n-]c(nc3nc(nc4[n-]c(n1)c1ccc(S(=O)(=O)[O-])cc41)-c1cc(S(=O)(=O)[O-])ccc1-3)c1ccc(S(=O)(=O)[O-])cc21.[Cu+2].[Na+]
inactive: [1] -13.7% | [2] -40.1% | [3] -23.8% | [4] -16.2% | [5] -34% | [6] -94.2%

CC(C(=O)O)C(=O)NNc1ccccc1 (stereo unspecified)
inactive: [1] 7.8% | [2] -17.9% | [3] -6.7% | [4] 8.4% | [5] -2.1% | [6] -16.4%

NC(CS(N)(=O)=O)C(=O)O (stereo unspecified)
inactive: [1] -6.3% | [2] -3.75% | [3] -1.05% | [4] -51.5% | [5] -3.2% | [6] 2.8%

Cn1c(=O)c2[nH]c(NCc3ccccc3)nc2n(C)c1=O
inactive: [1] 27.4% | [2] -3.9% | [3] 0.7% | [4] -35.2% | [5] 0.4% | [6] -0.2%

CCOC(=O)C(CCCOC1CCCCO1)(C(=O)OCC)c1ccccc1 (stereo unspecified)
inactive: [1] 21.4% | [2] -0.1% | [3] -15.2% | [4] 14.4% | [5] 8.8% | [6] -5%

O=C(O)c1ccncc1S(=O)(=O)O
inactive: [1] -20.6% | [2] -36.2% | [3] -24.3% | [4] -8.4% | [5] -23.5% | [6] -9.9%

ClC1C2c3ccccc3C1C1C2C2(c3ccccc3)OC1(c1ccccc1)c1ccccc12 (stereo unspecified)
inactive: [1] 12.7% | [2] 1.65% | [3] -3.2% | [4] -60.1% | [5] -2% | [6] 0.2%

CC1(O)CC2(O)C=CC3=C(C(=O)c4cccc(O)c4C3=O)C2(O)C(=O)C1O (stereo unspecified)
inactive: [1] 14.2% | [2] 4.1% | [3] 30.4% | [4] 15.8% | [5] 22.9% | [6] 16.6%

CSc1nc(NC2OC(CO)C(O)C(O)C2O)c(C=O)c(=O)n1C (stereo unspecified)
inactive: [1] 10% | [2] -0.8% | [3] 10.3% | [4] 4% | [5] 2.45% | [6] 7.75%

C=C1CC2(CC(c3ccccc3Cl)OC(c3ccccc3Cl)C2)OC1=O (stereo unspecified)
inactive: [1] 27.2% | [2] 47.2% | [3] 23.2% | [4] 33.2% | [5] 20.7% | [6] 18.8%

CC(=O)OC12CC(C)C3(O)C4C=C(C)C(=O)[C@@]4(O)CC(CO)=C[C@H]3C1C2(C)C (stereo partly specified)
inactive: [1] -4.3% | [2] -6.15% | [3] 9.95% | [4] 5.35% | [5] 6.8% | [6] 2.05%

CCOc1ccccc1NC(=O)CC(C)=O
inactive: [1] 14.3% | [2] 20.6% | [3] 22.2% | [4] 1.9% | [5] 33.3% | [6] 10.4%

Cc1cc(C)c2c(=O)cc(-c3cccc(F)c3)[nH]c2n1
inactive: [1] 1.35% | [2] -0.65% | [3] -28.2% | [4] 3.8% | [5] -1.3% | [6] -26.1%

CC1=C(C)CN(CCC(=O)O)C(C(N)=O)C1 (stereo unspecified)
inactive: [1] -11.9% | [2] -2.3% | [3] -3.8% | [4] 17.5% | [5] 18.5% | [6] -10.1%

CNCc1cccc(OC)c1OC
inactive: [1] -1.05% | [2] -5.4% | [3] -2.35% | [4] -0.6% | [5] 16.2% | [6] -2.7%

COc1ccc(C(O)(CCN2CCOCC2)c2ccc3c(c2)OCO3)cc1 (stereo unspecified)
inactive: [1] -8.4% | [2] 9.2% | [3] -7.7% | [4] -47.4% | [5] 8.6% | [6] -0.3%

O=C(O)/C=C/C(=O)Nc1ccc(C(=O)O)cc1
inactive: [1] 22.9% | [2] -27.3% | [3] 10.2% | [4] 7.6% | [5] -20.9% | [6] -3.7%

CSc1nc(NC2OCC(OC(C)=O)C(OC(C)=O)C2OC(C)=O)c(N=CC=Nc2c(NC3OCC(OC(C)=O)C(OC(C)=O)C3OC(C)=O)nc(SC)n(C)c2=O)c(=O)n1C (stereo unspecified)
inactive: [1] -4.3% | [2] -4.85% | [3] -19.8% | [4] -16.3% | [5] 7.95% | [6] 12.4%

O=C(Cl)c1ccc2ccccc2c1
inactive: [1] 45.8% | [2] 8.3% | [3] 3% | [4] -43% | [5] -20.4% | [6] 29.4%
